Experimental data taken from PubChem BioAssay AID1159580 (chemical genetic matrix, 2015).
Several values for one entry are separate records, joined by “and”; a condition that tells them apart may be missing. Equal entries are not always repeated. Screen size: about 5,500 compounds; about 2,000 (36%) were called active. Inconclusive results (about 18%) are left out. No stated cut-off is given here; in the data, active means normalized growth mostly below about 0.91 (no sharp cut-off); inconclusive means no clear call, values can overlap the other calls; inactive means mostly above about 0.92. The list shows a part of the results.

Test: chemical genetic growth profiling, strain panel (AID 1159580);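 further: tested at 20 µM; growth read once vehicle control cultures reached saturation at 30 °C; 1 = growth at the plate median or of vehicle wells; lower values mean less growth of the strain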
Conditions: S. cerevisiae deletion strains, growth OD

Measured: normalized growth

NS(=O)(=O)c1cc2c(cc1Cl)NCNS2(=O)=O
inactive: locus YAL013W, strain DEP1, hits give low values 1.01 | locus YAL021C, strain ccr4, hits give low values 1 | locus YAL026C, strain drs2, hits give low values 1.01 | locus YAL030W, strain snc1, hits give low values 1 | locus YAL040C, strain CLN3, hits give low values 1.01 | locus YBL061C, strain skt5, hits give low values 0.995 | locus YBR009C, strain hhf1, hits give low values 0.996 | locus YBR021W, strain FUR4, hits give low values 0.994 | locus YBR023C, strain chs3, hits give low values 0.984 | locus YBR171W, strain sec66, hits give low values 0.997 | locus YBR229C, strain ROT2, hits give low values 1 | locus YBR231C, strain swc5, hits give low values 0.976 | locus YBR279W, strain paf1, hits give low values 0.999 | locus YCL011C, strain gbp2, hits give low values 1 | locus YCL016C, strain dcc1, hits give low values 0.971 | locus YCL029C, strain bik1, hits give low values 0.996 | locus YCL061C, strain MRC1 (second series), hits give low values 1.01 | locus YCL061C, strain MRC1, hits give low values 0.999 | locus YCL069W, strain vba3, hits give low values 0.993 | locus YCR088W, strain abp1, hits give low values 0.995 | locus YDL005C, strain med2, hits give low values 0.984 | locus YDL035C, strain GPR1, hits give low values 1.02 | locus YDL040C, strain nat1, hits give low values 1 | locus YDL074C, strain BRE1, hits give low values 0.989 | locus YDL101C, strain DUN1, hits give low values 1.01 | locus YDL134C, strain PPH21, hits give low values 1.01 | locus YDL185W, strain tfp1, hits give low values 0.998 | locus YDL192W, strain arf1, hits give low values 0.999 | locus YDR001C, strain nth1, hits give low values 0.996 | locus YDR069C, strain doa4, hits give low values 1.03 | locus YDR101C, strain arx1, hits give low values 1.03 | locus YDR137W, strain rgp1, hits give low values 0.97 | locus YDR159W, strain sac3, hits give low values 1 | locus YDR162C, strain NBP2, hits give low values 1.01 | locus YDR195W, strain ref2 0.982 | locus YDR297W, strain sur2, hits give low values 1 | locus YDR318W, strain mcm21, hits give low values 0.991 | locus YDR334W, strain swr1, hits give low values 1 | locus YDR335W, strain msn5, hits give low values 1 | locus YDR363W, strain ESC2, hits give low values 1.02 | locus YDR388W, hits give low values 0.993 | locus YDR392W, strain spt3, hits give low values 0.962 | locus YDR502C, strain sam2, hits give low values 0.994 | locus YEL003W, strain gim4, hits give low values 1.01 | locus YEL037C, strain rad23, hits give low values 0.992 | locus YEL061C, strain CIN8 (second series), hits give low values 0.991 | locus YEL061C, strain CIN8, hits give low values 1 | locus YER002W, strain NOP16, hits give low values 0.996 | locus YER015W, strain faa2, hits give low values 0.983 | locus YER016W, strain bim1, hits give low values 1.01 | locus YER110C, hits give low values 0.998 | locus YER111C, strain swi4, hits give low values 0.992 | locus YER155C, strain BEM2 (second series), hits give low values 1.02 | locus YER155C, strain BEM2, hits give low values 1.01 | locus YER167W, strain BCK2, hits give low values 1 | locus YFR010W, strain ubp6, hits give low values 1 | locus YGL078C, strain dbp3, hits give low values 0.997 | locus YGL086W, strain mad1, hits give low values 0.999 | locus YGL167C, strain pmr1, hits give low values 1 | locus YGL173C, strain kem1, hits give low values 0.996 | locus YGL227W, strain vid30, hits give low values 0.996 | locus YGL240W, strain doc1, hits give low values 1 | locus YGL248W, strain PDE1, hits give low values 1 | locus YGL253W, strain hxk2, hits give low values 1 | locus YGR078C, strain PAC10, hits give low values 1.01 and 0.993 | locus YGR135W, strain pre9, hits give low values 0.984 | locus YGR229C, strain SMI1, hits give low values 1.01 | locus YGR252W, strain gcn5, hits give low values 0.969 | locus YHR013C, strain ard1, hits give low values 0.999 | locus YHR027C, strain rpn1, hits give low values 0.99 | locus YHR030C, strain SLT2, hits give low values 1.01 and 0.971 | locus YHR079C, strain IRE1 (second series), hits give low values 0.996 | locus YHR079C, strain IRE1, hits give low values 0.962 | locus YHR094C, strain hxt1, hits give low values 0.993 | locus YHR129C, strain ARP1, hits give low values 1 | locus YHR142W, strain chs7, hits give low values 0.994 | locus YHR200W, strain rpn10, hits give low values 1 | locus YIL066C, strain RNR3, hits give low values 1.01 | locus YIL073C, strain SPO22, hits give low values 1.01 | locus YIL125W, strain kgd1, hits give low values 0.996 | locus YIR030C, strain dcg1, hits give low values 1 | locus YJL092W, strain hpr5, hits give low values 1 | locus YJL095W, strain BCK1 (second series), hits give low values 1 | locus YJL095W, strain BCK1, hits give low values 1.01 and 0.976 | locus YJL115W, strain asf1, hits give low values 1.01 | locus YJL129C, strain trk1, hits give low values 1 | locus YJL134W, strain LCB3, hits give low values 1.01 | locus YJL154C, strain vps35, hits give low values 0.995 | locus YJL164C, strain tpk1, hits give low values 0.995 | locus YJL166W, strain qcr8, hits give low values 0.999 | locus YJL168C, strain set2, hits give low values 0.993 | locus YJL187C, strain SWE1 (second series), hits give low values 1.01 | locus YJL187C, strain SWE1, hits give low values 0.998 | locus YJR043C, strain POL32, hits give low values 1.02 | locus YJR066W, strain TOR1, hits give low values 0.937 | locus YJR075W, strain HOC1, hits give low values 1.01 | locus YKL009W, strain mrt4, hits give low values 1.01 | locus YKL068W, hits give low values 1 | locus YKL085W, strain MDH1 (second series), hits give low values 0.994 | locus YKL085W, strain MDH1, hits give low values 0.994 | locus YKL160W, strain elf1, hits give low values 0.988 | locus YKL190W, strain CNB1, hits give low values 1.01 | locus YKR001C, strain vps1, hits give low values 1.01 | locus YKR026C, strain gcn3, hits give low values 0.997 | locus YKR091W, strain srl3, hits give low values 0.997 | locus YLL001W, strain dnm1, hits give low values 0.98 | locus YLL026W, hits give low values 1 | locus YLL041C, strain sdh2, hits give low values 0.997 | locus YLR027C, strain aat2, hits give low values 1.01 | locus YLR039C, strain RIC1, hits give low values 0.936 | locus YLR058C, strain SHM2, hits give low values 0.989 | locus YLR102C, strain apc9, hits give low values 0.993 | locus YLR113W, strain HOG1, hits give low values 0.989 | locus YLR221C, strain rsa3, hits give low values 0.963 | locus YLR258W, strain gsy2, hits give low values 0.996 | locus YLR262C, strain YPT6 (second series), hits give low values 0.992 | locus YLR262C, strain YPT6, hits give low values 1.01 | locus YLR268W, strain sec22, hits give low values 0.991 | locus YLR320W, strain mms22, hits give low values 0.998 | locus YLR330W, strain CHS5, hits give low values 1.01 | locus YLR342W, strain FKS1 (second series), hits give low values 1.02 | locus YLR342W, strain FKS1, hits give low values 1 | locus YLR357W, strain rsc2, hits give low values 1.01 | locus YLR370C, strain arc18, hits give low values 0.983 | locus YLR371W, strain rom2, hits give low values 1 | locus YLR384C, strain iki3, hits give low values 0.996 | locus YLR418C, strain cdc73, hits give low values 0.978 | locus YML016C, strain PPZ1, hits give low values 1.01 | locus YML032C, strain rad52, hits give low values 1 | locus YML120C, strain ndi1, hits give low values 0.978 | locus YML124C, strain tub3, hits give low values 0.999 | locus YMR058W, strain fet3, hits give low values 0.998 | locus YMR078C, strain ctf18, hits give low values 0.993 | locus YMR125W, strain sto1, hits give low values 1 | locus YMR129W, hits give low values 0.995 | locus YMR205C, strain PFK2, hits give low values 0.992 | locus YMR223W, strain ubp8, hits give low values 0.985 | locus YMR231W, strain pep5, hits give low values 0.996 | locus YMR263W, strain SAP30, hits give low values 1.01 | locus YMR307W, strain GAS1, hits give low values 0.999 | locus YNL067W, strain RPL9B, hits give low values 1.01 | locus YNL071W, strain lat1, hits give low values 1 | locus YNL128W, strain TEP1, hits give low values 1.02 | locus YNL153C, strain GIM3, hits give low values 1.01 and 1.02 | locus YNL175C, strain NOP13, hits give low values 1.02 | locus YNL183C, strain NPR1, hits give low values 0.956 | locus YNL197C, strain WHI3, hits give low values 1 | locus YNL209W, strain ssb2, hits give low values 0.998 | locus YNL224C, strain SQS1, hits give low values 0.996 | locus YNL233W, strain BNI4, hits give low values 1.01 | locus YNL248C, strain rpa49, hits give low values 1.01 | locus YNL250W, strain rad50, hits give low values 0.987 | locus YNL271C, strain bni1, hits give low values 0.991 | locus YNL298W, strain CLA4, hits give low values 1 | locus YNL307C, strain MCK1, hits give low values 0.999 | locus YNL322C, strain KRE1 (second series), hits give low values 0.993 | locus YNL322C, strain KRE1, hits give low values 1 and 1.01 | locus YNR049C, strain mso1, hits give low values 1 | locus YNR052C, strain pop2, hits give low values 0.999 | locus YOL006C, strain TOP1, hits give low values 1.03 | locus YOL012C, strain htz1 0.74 | locus YOL147C, strain pex11, hits give low values 0.993 | locus YOR001W, strain rrp6, hits give low values 1.04 | locus YOR061W, strain CKA2, hits give low values 1 | locus YOR069W, strain VPS5, hits give low values 1.01 | locus YOR070C, strain gyp1, hits give low values 0.994 | locus YOR080W, strain dia2, hits give low values 1 | locus YOR083W, strain WHI5 (second series), hits give low values 0.981 | locus YOR083W, strain WHI5, hits give low values 0.988 | locus YOR106W, strain vam3, hits give low values 1.01 | locus YOR136W, strain idh2, hits give low values 0.997 | locus YOR144C, strain elg1, hits give low values 0.994 | locus YOR184W, strain ser1, hits give low values 0.994 | locus YOR231W, strain MKK1, hits give low values 0.972 | locus YOR265W, strain rbl2, hits give low values 0.997 | locus YOR270C, strain vph1, hits give low values 1.03 | locus YOR290C, strain snf2, hits give low values 0.956 | locus YOR316C, strain cot1, hits give low values 0.996 | locus YPL051W, strain arl3, hits give low values 1 | locus YPL055C, strain LGE1, hits give low values 1.02 | locus YPL078C, strain atp4, hits give low values 0.994 | locus YPL106C, strain sse1, hits give low values 0.979 | locus YPL240C, strain hsp82, hits give low values 1 | locus YPL241C, strain CIN2, hits give low values 1.01 | locus YPL256C, strain CLN2, hits give low values 0.986 | locus YPR119W, strain clb2, hits give low values 0.992 | locus YPR141C, strain kar3, hits give low values 1 | locus YPR163C, strain tif3, hits give low values 0.994 | locus YPR167C, strain met16, hits give low values 1 | strain wtn01, hits give low values 0.984
